Records with an inconclusive call do not appear. Entries that show only a call come without a potency. The source made the active and inactive calls. Calls come from the whole dose curve.

The assay is described as follows: qHTS assay for small molecule agonists of the antioxidant response element (ARE) signaling pathway - cell viability counter screen (AID 743203). Note: nearly all actives have a fitted effect of over 55% in size. The following applies: ARE-bla HepG2 viability, CellTiter-Glo luminescence, 16 h; series mostly up to 73.3 µM. From the text:
National Center for Advancing Translational Sciences [NCATS]
NIH Chemical Genomics Center [NCGC]
U.S. Environmental Protection Agency [EPA]
National Institutes of Environmental Health Sciences [NIEHS]
National Toxicology Program [NTP]
U.S. Food and Drug Administration [FDA]
Oxidative stress has been implicated in the pathogenesis of a variety of diseases ranging from cancer to neurodegeneration. The antioxidant response element (ARE) signaling pathway plays an important role in the amelioration of oxidative stress. The CellSensor ARE-bla HepG2 cell line (Invitrogen) can be used for analyzing the Nrf2/antioxidant response signaling pathway. Nrf2 (NF-E2-related factor 2) and Nrf1 are transcription factors that bind to AREs and activate these genes. The CellSensor ARE-bla Hep G2 cell line contains a beta-lactamase reporter gene under control of the Antioxidant Response Element (ARE) stably integrated into HepG2 cells. The activation of the report gene under culture conditions can be detected by fluorescence intensity. This cell line has been used to screen the Tox21 10K compound library to identify agonists that induce oxidative stress. The cytotoxicity of the Tox21 compound library against the ARE-bla cell line was tested in parallel by measuring the cell viability using CellTiter-Glo assay (Promega, Madison, WI) in the same wells.
Tox21 Assay Protocol Summary:
ARE-bla HepG2 cells were dispensed at 2,000 cells/5 ul/well in 1536-well white wall/solid bottom plates using a Multidrop Combi (ThermoFisher Scientific, Waltham, MA) dispenser. After the assay plates were incubated at 37C/5% CO2 for 5 hrs, 23 nL of compounds dissolved in DMSO, positive controls or DMSO only was transferred to the assay plate by a pintool work station (Kalypsys, San Diego, CA). The plates were incubated at 37C/5% CO2 for 16 hrs, followed by addition of 4 ul/well of CellTiter-Glo reagent into the assay plates using a Flying Reagent Dispenser (Aurora Discovery, San Diego, CA). After 30 min incubation at room temperature, the luminescence intensity in the assay plates was measured using a ViewLux (PerkinElmer, Shelton, CT) plate reader.
For orientation: In qHTS, concentration-response curves come from the screen itself.
For `ClCCCN1CCN(c2cccc(Cl)c2)CC1`, the Potency result is “inactive”.

Turning to `CCN(Cc1ccc(Cl)nc1)/C(=C/[N+](=O)[O-])NC`, the Potency result is “inactive”.

For the compound `COC(=O)C(c1ccccc1)C1CCCCN1` (stereo not given), the Potency result is “inactive”.

Take `CCCCC(=O)Cl`: the Potency result was “inactive”.

Turning to `c1ccc(N2CCNCC2)cc1`, the Potency entry was “inactive”.

Take `CCNc1nc(NC(C)C)nc(OC)n1`: the Potency result is “inactive”.

Regarding `O=C(CCCN1CCC(n2c(=O)[nH]c3ccccc32)CC1)c1ccc(F)cc1`, the Potency entry was “inactive”.

In the case of `CC(=O)[C@H]1CC[C@H]2[C@@H]3CC[C@H]4C[C@H](O)CC[C@]4(C)[C@H]3C(=O)C[C@]12C`, the Potency entry is “inactive”.

In the case of `CCOP(=O)(OCC)OP(=O)(OCC)OCC`, the Potency entry was “inactive”.

Consider `COP(=S)(OC)Oc1c(Cl)cc(C)cc1Cl`, for which the Potency result is “inactive”.

As to `CCCCOC(=O)[C@@H](C)Oc1ccc(Oc2ccc(C#N)cc2F)cc1`, the Potency result was “inactive”.

In the case of `ClC(Cl)C(Cl)Cl`, the Potency entry is “inactive”.

For the compound `Cc1ncsc1CCCl`, the Potency entry was “inactive”.

For the compound `Clc1ccccc1N1CCNCC1`, the Potency entry was “inactive”.

Regarding `COC(=O)c1ccccc1S(=O)(=O)NC(=O)N(C)c1nc(C)nc(OC)n1`, the Potency entry was “inactive”.

Regarding `C[N+](C)=CCl`, the Potency entry was “inactive”.

With `CCN(CC)CCOC(=O)C(C)(c1ccccc1)c1ccccc1`, the Potency result is “inactive”.

`OCCBr`: the Potency entry is “inactive”.

On to `CCOP(=S)(OCC)Oc1nc(Cl)n(C(C)C)n1`, for which the Potency result is “inactive”.

With `NC(=S)C(N)=S`, the Potency entry was “inactive”.

`N#CCCC#N`: the Potency result was “inactive”.

In the case of `Nc1cc(Cl)ccc1O`, the Potency entry is “inactive”.

For `CCCSC(=O)Cl`, the Potency result was “inactive”.

Take `c1cc2c(c(N3CCNCC3)c1)OCCO2`: the Potency entry was “inactive”.

For the compound `O=CNC(N1CCN(C(NC=O)C(Cl)(Cl)Cl)CC1)C(Cl)(Cl)Cl` (stereo not given), the Potency entry is “inactive”.

For `O=C1OC(CCN2CCCCC2)OC1(c1ccccc1)c1ccccc1` (stereo not given), the Potency entry was “inactive”.

In the case of `CC1CCCCC1NC(=O)Nc1ccccc1` (stereo not given), the Potency entry is “inactive”.

Regarding `COC(C)(C)C`, the Potency result is “inactive”.

Regarding `Cc1nc(N)nc(N)n1`, the Potency entry was “inactive”.

Regarding `N#CC(Cl)(Cl)Cl`, the Potency result is “inactive”.

As for `NC1=NC(=O)C(c2ccccc2)O1` (stereo not given), the Potency result was “inactive”.

As to `CCS(=O)(=O)C(C)(C)S(=O)(=O)CC`, the Potency result is “inactive”.

As to `N#CC(O)c1ccccc1` (stereo not given), the Potency entry was “inactive”.

In the case of `CC(=O)CCc1ccc2c(c1)OCO2`, the Potency result was “inactive”.

As to `CCCSP(=O)(OCC)Oc1ccc(Br)cc1Cl` (stereo not given), the Potency entry is “inactive”.

As to `ClCCOCOCCCl`, the Potency entry is “inactive”.

For `O=C(NCO)NCO`, the Potency entry was “inactive”.

In the case of `O=[N+]([O-])c1cccc2c([N+](=O)[O-])cccc12`, the Potency entry was “inactive”.

In the case of `CC(Cl)(Cl)[N+](=O)[O-]`, the Potency result is “inactive”.

For the compound `N#CCNCC#N`, the Potency result was “inactive”.

Source of the values: PubChem BioAssay (Tox21).
